These results are taken from PubChem BioAssay AID504942 (Broad Institute, 2011).

Each structure is given as a SMILES string. Results with a measured potency or affinity are listed apart. Calls of active or inactive are those of the source. The rule behind the calls is not given here.

The assay can be described thus: HeLa cell cytotoxicity, dose response, cytotoxicity control, 48 h, plate reader, cherry-picks (AID 504942). As to conditions: series mostly up to 38 µM.
Turning to `O=S1(=O)CCOC[C@H](c2ccccc2)N1Cc1cccc(Cl)c1`, the result was inactive. For the compound `O=C(/C=C/c1cccs1)c1cc(Cl)ccc1O`, the result was inactive. On to `N#Cc1cc(-c2ccccc2)cnc1Cl`, for which the compound was classed as inactive. To `Clc1ccc2scc(CN3CCCCC3)c2c1` belongs “inactive”.

For `CCOc1ccc(CNC2CCCc3ccccc32)cc1` (centres undefined), the compound was called inactive. To `Cc1ccc(C)c(S(=O)(=O)NC2CCSC2=O)c1` (centres undefined) belongs “inactive”; to `O=C1N[C@@H](Cc2ccccc2)[C@@H](c2ccco2)O1`, “inactive”; to `O=C(NC1CCCC1)c1cccc(Cl)c1`, “inactive”. In the case of `Cc1cc(NC(=O)c2cc([N+](=O)[O-])ccc2Cl)no1`, the call was inactive. To `COc1ccc(N2CCN(C(=O)c3ccc(Br)o3)CC2)cc1` belongs “inactive”; to `COc1ccc(C(C#N)c2ccc(Cl)nn2)cc1` (centres undefined), “inactive”; to `N#CN(Cc1ccccc1)Cc1ccccc1`, “inactive”. To `O=[N+]([O-])c1ccc(-c2cccnc2)cc1` belongs “inactive”; to `CO/N=C/c1cn(-c2ccc(Cl)cc2)nn1`, “inactive”. To `COc1ccc(CNCc2cccc(Cl)c2)cc1` belongs “inactive”; to `Cc1ccc2scc(CN3CCCC3)c2c1`, “inactive”; to `O=C1C=C(c2cc(F)ccc2F)C[C@@H](c2ccc(F)cc2)C1`, “inactive”. On to `CCOC(=O)c1ccc(-c2ccc(CO)o2)cc1`, for which the compound was called inactive. To `COc1ccc(N=C(C)C2=C(O)CSC2=O)cc1` belongs “inactive”; to `Cc1ccc(C(C#N)c2ccc(Cl)nn2)cc1` (centres undefined), “inactive”. The result for `COC(=O)c1ccc(OC(=O)c2cccs2)cc1` reads “inactive”; that for `O=CN(c1ccccc1)c1ccc2ccccc2c1`, “inactive”; that for `Cc1cc(NC(=O)c2cc([N+](=O)[O-])cc([N+](=O)[O-])c2C)no1`, “inactive”.

For the compound `N#CC(Sc1ccccn1)c1ccc(Cl)cc1` (centres undefined), the result was inactive. As to `O=C(c1cccc([N+](=O)[O-])c1)N1CC2C3C=CC(C3)C2C1` (centres undefined), the compound was called inactive. In the case of `CCOC(=O)c1cc2c(s1)-c1c(C)cccc1OC2`, the compound was called inactive.

Consider `Cc1cccc(C(C#N)c2ccc(Cl)nn2)c1` (centres undefined), for which the outcome was inactive. To `COC(=O)c1ccc(OC(=O)c2ccco2)cc1` belongs “inactive”; to `CCOC(=O)N1CCN(c2ccc(Cl)cc2)CC1`, “inactive”.
